# Data published in the supplement of paper PMC6897291.
# Experiments:
# [1] = test system: U-2932; assay: growth inhibition by drug alone (1 - RLU/untreated control) (fraction); higher = stronger inhibition; conditions: 177Lu-lilotomab satetraxetan 0 ug/ml
# How it was run: (§1)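 Compound doses on the pre-printed Selleck Cambridge Cancer Compound library plates were 10/100 nM for RIVA cells and 10/1,000 nM for U-2932 cells, seeded at 3,000 cells/well. Before seeding, cells were washed after 18 h with or without a radiolabelled anti-CD37 antibody conjugate (~600 MBq/mg; 0.5 µg/ml RIVA, 1 µg/ml U-2932). Growth inhibition was derived from RealTime-Glo luminescence relative to untreated no-drug control wells. Readings were taken daily starting on day 3, each after 1 h at 37°C, and each well's RLU was divided by the mean of 48 such wells per plate and subtracted from 1.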
# [2] = test system: RIVA; assay: as above; conditions: 177Lu-lilotomab satetraxetan 0 ug/ml
# How it was run: as §1
# [3] = test system: U-2932; assay: growth inhibition by drug plus 177Lu-lilotomab satetraxetan (1 - RLU/untreated control) (fraction); higher = stronger inhibition; conditions: 177Lu-lilotomab satetraxetan 1 ug/ml
# How it was run: as §1
# [4] = test system: RIVA; assay: as above; conditions: 177Lu-lilotomab satetraxetan 0.5 ug/ml
# How it was run: as §1
Structure (SMILES),"growth inhibition by drug alone ([1]; 10 nM, time (day): 3)","growth inhibition by drug alone ([1]; 10 nM, time (day): 4)","growth inhibition by drug alone ([1]; 10 nM, time (day): 5)","growth inhibition by drug alone ([1]; 10 nM, time (day): 6)","growth inhibition by drug alone ([1]; 1000 nM, time (day): 3)","growth inhibition by drug alone ([1]; 1000 nM, time (day): 4)","growth inhibition by drug alone ([1]; 1000 nM, time (day): 5)","growth inhibition by drug alone ([1]; 1000 nM, time (day): 6)","growth inhibition by drug alone ([2]; 10 nM, time (day): 3)","growth inhibition by drug alone ([2]; 10 nM, time (day): 4)","growth inhibition by drug alone ([2]; 10 nM, time (day): 5)","growth inhibition by drug alone ([2]; 10 nM, time (day): 6)","growth inhibition by drug alone ([2]; 100 nM, time (day): 3)","growth inhibition by drug alone ([2]; 100 nM, time (day): 4)","growth inhibition by drug alone ([2]; 100 nM, time (day): 5)","growth inhibition by drug alone ([2]; 100 nM, time (day): 6)","growth inhibition by drug plus 177Lu-lilotomab satetraxetan ([3]; 10 nM, time (day): 3)","growth inhibition by drug plus 177Lu-lilotomab satetraxetan ([3]; 10 nM, time (day): 4)","growth inhibition by drug plus 177Lu-lilotomab satetraxetan ([3]; 10 nM, time (day): 5)","growth inhibition by drug plus 177Lu-lilotomab satetraxetan ([3]; 10 nM, time (day): 6)","growth inhibition by drug plus 177Lu-lilotomab satetraxetan ([3]; 1000 nM, time (day): 3)","growth inhibition by drug plus 177Lu-lilotomab satetraxetan ([3]; 1000 nM, time (day): 4)","growth inhibition by drug plus 177Lu-lilotomab satetraxetan ([3]; 1000 nM, time (day): 5)","growth inhibition by drug plus 177Lu-lilotomab satetraxetan ([3]; 1000 nM, time (day): 6)","growth inhibition by drug plus 177Lu-lilotomab satetraxetan ([4]; 10 nM, time (day): 3)","growth inhibition by drug plus 177Lu-lilotomab satetraxetan ([4]; 10 nM, time (day): 4)","growth inhibition by drug plus 177Lu-lilotomab satetraxetan ([4]; 10 nM, time (day): 5)","growth inhibition by drug plus 177Lu-lilotomab satetraxetan ([4]; 10 nM, time (day): 6)","growth inhibition by drug plus 177Lu-lilotomab satetraxetan ([4]; 100 nM, time (day): 3)","growth inhibition by drug plus 177Lu-lilotomab satetraxetan ([4]; 100 nM, time (day): 4)","growth inhibition by drug plus 177Lu-lilotomab satetraxetan ([4]; 100 nM, time (day): 5)","growth inhibition by drug plus 177Lu-lilotomab satetraxetan ([4]; 100 nM, time (day): 6)"
Nc1cccc2c1CN(C1CCC(=O)NC1=O)C2=O (centres undefined) [Lenalidomide],0.0697,0.0182,-0.0235,0.0966,0.122,0.186,0.18,0.309,-0.0108,-0.0398,-0.0471,-0.0439,-0.101,-0.141,-0.183,-0.226,0.069,0.101,0.148,0.257,0.215,0.263,0.303,0.434,0.534,0.564,0.587,0.589,0.428,0.481,0.499,0.508
CC[C@H]1OC(=O)[C@H](C)[C@@H](O[C@H]2C[C@@](C)(OC)[C@@H](O)[C@H](C)O2)[C@H](C)[C@@H](O[C@@H]2O[C@H](C)C[C@H](N(C)C)[C@H]2O)[C@](C)(O)C[C@@H](C)CN(C)[C@H](C)[C@@H](O)[C@]1(C)O [Azithromycin (Zithromax)],0.204,0.13,0.0304,-0.0338,0.0821,0.11,0.0532,-0.0307,0.16,0.206,0.16,0.0424,0.0514,0.129,0.0797,-0.0131,0.138,0.178,0.198,0.299,0.0676,0.168,0.163,0.224,0.526,0.619,0.633,0.639,0.499,0.586,0.576,0.561
CS(=O)(=O)N1CCc2c(-c3cnc(N)nc3)nc(N3CCOCC3)nc21,0.149,0.108,-0.0352,-0.0152,0.351,0.362,0.336,0.366,0.14,0.0286,-0.0356,-0.278,0.291,0.165,0.108,0.0361,0.0821,0.0867,0.0957,0.135,0.216,0.214,0.223,0.326,0.395,0.499,0.537,0.543,0.451,0.434,0.439,0.428
COc1cccc2c1C(=O)c1c(O)c3c(c(O)c1C2=O)C[C@@](O)(C(=O)CO)C[C@@H]3O[C@H]1C[C@H](N)[C@H](O)[C@H](C)O1 [Doxorubicin (Adriamycin)],0.258,0.293,0.356,0.433,0.974,0.983,0.986,0.988,0.198,0.324,0.365,0.391,0.62,0.794,0.872,0.915,0.422,0.492,0.589,0.687,0.979,0.986,0.989,0.99,0.831,0.879,0.909,0.933,0.869,0.928,0.952,0.968
CO[C@@H](C(=O)N1Cc2[nH]nc(NC(=O)c3ccc(N4CCN(C)CC4)cc3)c2C1)c1ccccc1,0.0385,-0.0423,-0.0829,-0.0542,0.206,0.258,0.259,0.368,-0.0286,-0.0311,-0.0917,-0.234,0.138,0.0638,0.148,0.29,0.00406,0.0748,0.116,0.142,0.398,0.469,0.53,0.634,0.555,0.594,0.603,0.604,0.514,0.615,0.685,0.776
N#Cc1ccc(COC[C@H]2O[C@@H](n3c(NCc4ccc(Cl)c(Cl)c4)nc4c(N)ncnc43)[C@H](O)[C@@H]2O)cc1,0.115,0.0829,-0.00792,-0.0103,0.0695,0.0449,-0.0886,-0.0586,-0.00484,-0.0139,-0.22,-0.465,-0.367,-0.326,-0.323,-0.395,-0.0128,0.0586,0.0723,0.037,0.12,0.128,0.109,0.165,0.498,0.574,0.59,0.586,0.472,0.543,0.557,0.551
O=C(/C=C/c1cccc(S(=O)(=O)Nc2ccccc2)c1)NO [Belinostat (PXD101)],0.222,0.196,0.137,0.152,0.961,0.964,0.974,0.979,0.107,0.129,0.11,0.00837,0.884,0.83,0.818,0.796,0.0215,0.0654,0.0711,0.0685,0.961,0.975,0.984,0.988,0.503,0.586,0.594,0.603,0.934,0.935,0.938,0.945
